# A selection: hits, their analogues and other compounds. The true share with any hit is near 7.2%.
# RE007 growth inh – less growth of the S. pombe RE007 Vpr strain. S. pombe RE007 Vpr strain, BacTiter-Glo ATP luminescence, 24 h. Potency, µM (top dose mostly 92.2 µM), inactives show at the top dose activity change, negative = less growth, hits mostly inhibitors. actives 0.21% (n = 360,000); active means well fitted falling curve with a large enough effect; inconclusive means small, poorly fitted or top-dose-only effect; inactive means no such curve, though single readings can be large or run the other way; further: nearly all actives have a fitted effect of over 50% in size
#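 Fission yeast strain RE007, carrying one chromosomally integrated HIV-1 vpr copy, was seeded at OD 0.01 in PMG+AL medium with 23 nL pinned compound. After 24 h at 30 °C and 99% humidity, viability was read by BacTiter-Glo luminescence.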
# FMDV antiviral – antivirals against foot and mouth disease virus; FMDV antiviral cell-based qHTS; AID 1159524; Potency, µM (series often up to 57.9 µM), for inactives: at the top dose activity change, negative = inhibition, actives largely listed as inhibitors; actives 1.2% (n = 410,000); calls by dose curve; tested in HEK293T cells; further: read-out not given here; nearly all actives have a fitted effect of over 45% in size
# Lassa entry inh – Lassa virus entry inhibition | Lassa virus pseudotype entry inhibition, cell reporter | Potency, µM (series often up to 37.9 µM), inactives show at the top dose activity change, negative = inhibition, hits mostly inhibitors | actives 1.2% (n = 300,000); calls by dose curve; tested in HEK293 cells; further: nearly all actives have a fitted effect of over 50% in size
# MARV entry inh – Marburg virus entry inhibition. Marburg virus pseudotyped entry inhibition, cell reporter. Potency, µM (titrated, usually from 37.8 µM), without a hit: top-dose activity change, negative = inhibition, usual class: inhibitors. actives 1.8% (n = 300,000); calls by dose curve; tested in HEK293 cells
# HCV inh – inhibitors of hepatitis C virus infection. Huh7.5.1 HCVcc-Cre infection, luciferase reporter, 44 h. Potency, µM (doses to about 41.8 µM), inactives show top-dose activity change, negative = inhibition, most hits filed as inhibitors. actives 3.4% (n = 340,000). AID 651820
#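 HCVcc-Cre virus at an moi near 0.5 was added right after compound to cells cultured 4 h from seeding (1,000 cells/well). Luciferase activity was determined 44 h later, 15 min after substrate addition at RT.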
# Sm TGR inh – S. mansoni TGR enzyme inhibition. purified TGR, DTNB reduction, TNB absorbance 405 nm. AID 485364. actives 3% (n = 360,000). Potency, µM (doses to about 114 µM), without a hit: at the top dose activity change, negative = inhibition, hits mostly inhibitors. Q962Y6; further: nearly all actives have a fitted effect of over 60% in size
#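 First, TGR (20 nM dispensed) and NADPH were mixed with compound. Second, a 15 min room-temperature incubation followed. Third, further NADPH and then DTNB were added to start the reaction. Finally, TNB absorbance was monitored kinetically.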
# The depositor's hits bear a star; ? = inconclusive; . = no result shown; [ ] = remark or other dose. Unless noted, the call rests on the fitted dose curve; in most records, active means well fitted curve in the direction sought with a large enough effect; inconclusive means small, poorly fitted or top-dose-only effect, or another doubt; inactive means no such curve, though single readings can be large; an effect the other way counts as inactive or inconclusive. On the % scale 0 is the no-effect control and ±100 the full control effect; potency means the concentration at half of the fitted maximal effect.
SMILES,RE007 growth inh,FMDV antiviral,Lassa entry inh,MARV entry inh,HCV inh,Sm TGR inh
COc1ccc(CCNc2cc(C)nc3c(-c4ccccc4)cnn23)cc1OC,-18%,6%,8.9µM*,9.2µM*,?,6%
COc1ccc(OC)c(NC(=O)CSc2ccc(-c3cccs3)nn2)c1,.,-20%,2%[46.1 µM],.,.,8%
CCN1C(=O)[C@H]2[C@@H](c3ccc(-c4ccc(F)cc4)c(OC)c3)N3CCC[C@@]3(C(=O)OC)[C@H]2C1=O,4%,-27%,.,.,3.2µM*,?
O=C1c2ccccc2C(=O)c2c(NCc3cccnc3)cccc21,2%,-13%,4%,6%,?,-6%
O=C(CCCn1c(=O)[nH]c2ccccc2c1=O)N1CCN(c2ccccc2)CC1,.,-12%,?,.,.,1%
Cc1ccc(/C=C/C(=O)N2CCc3ccccc32)o1,-90%,-30%,?,?,3%,45µM*
Nc1cccc2c1C(=O)N(C(=O)/C=C/c1cccc(F)c1)C2=O,?,?,?,?,?,6.3µM*
CCC(C(=O)Nc1cccc(C#N)c1)n1nc(-c2ccccc2)ccc1=O (centres undefined),.,-18%,-8%[46.1 µM],?,.,1%
Cc1ccc(Cn2nc(C)c(C(=O)NCC(c3cccs3)N3CCOCC3)c2Cl)cc1 (centres undefined),-6%,?,13µM*,-13%,4%,3%
CC(=O)c1cn(CC(=O)Nc2ccccc2Cl)c2ccccc12,9%,?,.,.,11µM*,-16%
CC(C)N1CCc2c(sc(NC(=O)c3ccc(S(=O)(=O)N4CCc5ccccc54)cc3)c2C(N)=O)C1,8%,?,.,.,11µM*,2%
CCN1CCN(c2ncnc3c2cnn3-c2ccccc2)CC1,-5%,33%,.,.,-25%,-2%
CCN1CCN(c2cc(C)c3cc(NC(=S)N4CCCC4)ccc3n2)CC1,-5%,5%,?,?,-26%,5%
CCN1CCN(S(=O)(=O)c2ccc(C(=O)Nc3sc4c(c3C(N)=O)CCN(CC)C4)cc2)CC1,1%,-8%,?,8.9µM*,-26%,-24%
O=C(CSc1ccc(Cl)cc1)Nc1ccccc1N1CCN(C(=O)c2ccccc2)CC1,-2%,13µM*,16µM*,?,-24%,0%
CCn1c(O)c(/C=C/C=C/C=Nc2ccccc2)sc1=S,-12%,-15%,9%[46.1 µM],11%[46.1 µM],-2%,.
COc1cccc(-c2nc(NC(C)C)c3ccccc3n2)c1O,-27%,?,-10%,-29%,?,15%
C/C(=N\NC(=O)c1ccc(Cl)cc1)c1cccs1,-9%,-48%,3.5µM*,?,0%,1%
CCOC(=O)c1nnc(-c2ccccc2)nc1Oc1ccc(Cl)cc1,-17%,16µM*,-10%,-17%,-5%,-8%
CCC(=O)OCCNc1cc(Sc2nccn2C)c2nonc2c1[N+](=O)[O-],4%,?,?,?,?,0.71µM*
Cc1nc(NC(=O)c2ccc([N+](=O)[O-])cc2Cl)sc1C(=O)N(C)C,-12%,10%,-2%,-31%,1%,-17%
CCN(CC(=O)Nc1ccc(NC(C)=O)cc1)C(=O)/C=C/c1ccc(C)o1,2%,3%,.,.,6%,45µM*
CC(C)N(C(=O)[C@H]1C[C@H](CC(=O)NCC23CC4CC(CC(C4)C2)C3)C(=O)N2CCc3c([nH]c4ccc(Cl)cc34)[C@]12C)C(C)C,2%,?,.,.,16µM*,.
Cc1ccc(S(=O)(=O)N2CCN(c3ncnc4sccc34)CC2)cc1C,0%,11µM*,?,?,11µM*,2%
Nc1cc([N+](=O)[O-])cc2oc(-c3ccccc3)cc12,-2%,55%,.,.,10µM*,-13%
SMILES,RE007 growth inh,FMDV antiviral,Lassa entry inh,MARV entry inh,HCV inh,Sm TGR inh
Cc1ccc(NC(=O)C2CCN(S(=O)(=O)c3ccc(N4CCCC4=O)cc3)CC2)cc1Cl,4%,-28%,?,?,10µM*,-4%
COc1ccc(C(=O)NC(=S)NCc2ccco2)cc1,-21%,53%,?,12%,-18%,7.1µM*
COc1ccc(-c2noc(N3CCC(C(=O)N(C)c4ccccc4)CC3)n2)cc1,3%,?,.,.,11µM*,10%
CCOC(=O)C1CCN(Cc2ccccc2C(F)(F)F)CC1,6%,-17%,-2%,10%,8%,-25%
Cc1ccc2nc(-c3ccc(N)cc3)sc2c1,-3%,8.9µM*,?,3.5µM*,?,-3%
Cc1ccc(-c2nnc(-c3ccccc3)c(N3CCOCC3)n2)cc1,-11%,?,-22%,?,11µM*,4%
CN(C)Cc1ccccc1-c1cncnc1NCc1cccnc1,.,2%,.,.,.,.
O=C1CCCC2=C1Sc1ccc(Cl)cc1N2,-5%,-1%,.,.,11µM*,-8%
Cc1cccc(N(CC(N)=O)C2SC(=O)N(Cc3cccc(C(=O)O)c3)C2=O)c1 (centres undefined),.,-3%,26%[46.1 µM],0%[46.1 µM],.,-21%
C#CCOCCOCCOCCNc1nc(N2CCN(C(=O)CCCCCCCCCCNC(=O)[C@H]([C@@H](C)CC)n3cc(CCCCN=C(N)N)nn3)CC2)nc(N2CCN(C(=O)CCCCCCCCCCNC(=O)[C@H](CO)n3cc(CCCCCN)nn3)CC2)n1,2%,?,.,.,?,45µM*
CCc1nc2ccccc2c(C(=O)OCC(=O)Nc2ccc(NC(C)=O)cc2)c1C,-13%,32µM*,.,.,?,.
COc1ccccc1N(C)S(=O)(=O)c1ccc(C(=O)Nc2cccc(S(=O)(=O)N3CCOCC3)c2)cc1,9%,25µM*,.,.,10µM*,.
Cc1ccc(NC(=O)CCN2CCN(CCO)CC2)cc1C,.,-9%,?,.,.,?
FC(F)(F)c1cc(-c2cccs2)nc(N2CCOCC2)n1,3%,-11%,-3%,?,?,-11%
CCOc1ccc(CN2CCNC(=O)C2CC(=O)NCc2cc(C)n(C)n2)cc1 (centres undefined),-1%,5%,4%,2%,38%,?
Cc1nc(-c2ccccc2)sc1CCNC(=O)c1ccco1,.,18%,4%[46.1 µM],.,.,-1%
Cc1oc2c(c1C(=O)NCc1cccc(Br)c1)C1=NCCN1C=N2,.,-16%,13%[46.1 µM],.,.,-2%
CN(C)c1ccc(/C=N\NC(=O)c2csnn2)cc1,8%,-24%,?,14µM*,-3%,-15%
CCOC(=O)N1CCN(c2nc(CN3CCCCC3CCO)nc3c(C)cccc23)CC1 (centres undefined),.,-10%,.,.,.,.
